Measured values from PubChem BioAssay.

Target: Tumor necrosis factor receptor superfamily member 10B (Homo sapiens) (UniProt O14763)
Assay: viability loss of caspase-8 NB7 cells with TRAIL – with/without TRAIL, luminescence panel, confirmation (AID 651596)
Conditions: NB7 neuroblastoma + caspase-8, TRAIL sensitization, NB7 Caspase-8, with TRAIL, mean of runs, at 10 µM, stronger effect = higher value

Tumor necrosis factor receptor superfamily member 10B (Homo sapiens), sequence (O14763 whole entry, looked up): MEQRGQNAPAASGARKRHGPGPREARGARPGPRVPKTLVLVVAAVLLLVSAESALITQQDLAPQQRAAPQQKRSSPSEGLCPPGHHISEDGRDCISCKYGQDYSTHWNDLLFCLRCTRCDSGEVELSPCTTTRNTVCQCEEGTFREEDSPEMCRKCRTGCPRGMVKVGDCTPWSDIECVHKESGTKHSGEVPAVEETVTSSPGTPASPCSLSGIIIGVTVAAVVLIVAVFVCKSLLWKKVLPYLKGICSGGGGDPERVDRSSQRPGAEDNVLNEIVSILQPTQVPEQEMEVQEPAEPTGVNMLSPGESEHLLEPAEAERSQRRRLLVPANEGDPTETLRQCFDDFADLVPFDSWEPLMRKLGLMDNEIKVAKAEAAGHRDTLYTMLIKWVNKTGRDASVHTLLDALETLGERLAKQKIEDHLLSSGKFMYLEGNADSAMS

Structure (SMILES)	activity [%]
Cc1ccc(C(=O)NCCc2cccs2)cc1	76.6
CCOC(=O)c1c(C)[nH]c(C(=O)OCC(=O)Nc2sccc2C(N)=O)c1C	69.8
CC(C)(C)C(=O)Nc1cc2nn(-c3ccccc3)nc2cc1Cl	98.2
CN1OC[C@@H]2CN[C@H](c3ccc(-c4cc5ccccc5o4)cc3)C[C@@H]21	90.1
Cc1cc(C(=O)COC(=O)c2ccccc2Br)c(C)n1CC1CCCO1 (configuration not stated)	68.1
CCCCCCCCCCCCCCCC(O)C[N+](C)(C)CCO (configuration not stated)	95.8
Cc1cc2sc3ccc(C#CC4(O)CCCCC4)cc3c(=O)c2cc1C	91.2
COCCn1c(C)cc(C(=O)COC(=O)c2ccccc2Br)c1C	79.5
CC1(C)Oc2cc3oc(-c4cc(O)cc(O)c4)cc3cc2CC1O (configuration not stated)	81.8
Nc1nc(CCl)nc(Nc2cccc3ccccc23)n1	99.8
CCCC(=O)N1CCCC(c2cc(C(=O)Nc3ccccc3)no2)C1 (configuration not stated)	52.6
COCCn1c(C)cc(C2=NNC(=NC3CC3)SC2)c1C	91.5
COC(=O)c1c(NC(=O)c2ccc([N+](=O)[O-])o2)sc2c1CCN(C(C)C)C2	46.9
CCn1c(C)cc(C(=O)COC(=O)c2ccccc2[N+](=O)[O-])c1C	94.7
O=C(NC1CCCCC1)C(c1cccnc1)N(C(=O)CCl)c1cccc(Cl)c1 (configuration not stated)	99.3
Cc1ccc2sc(N(CCCN(C)C)C(=O)c3ccc(S(=O)(=O)N4CCc5ccccc5C4)cc3)nc2c1C	75
O=C(CCl)N1N=C(c2ccco2)CC1c1cccs1 (configuration not stated)	98.5
N/C(=N\OC(=O)c1ccccc1)C(C(=O)NOC(=O)c1ccccc1)C1CCCCC1 (configuration not stated)	97.6
O=C(CCl)Nc1cccc(-c2cnc3ccccc3n2)c1	99.3
CCOc1cccc2sc(N(CCCN(C)C)C(=O)c3ccc(S(=O)(=O)N(C)Cc4ccccc4)cc3)nc12	28.6
COc1ccccc1N(C(=O)CCl)c1cn(C(C)=O)c2ccccc12	99.5

Tested on: not listed separately
Assay: as above
Conditions: NB7 neuroblastoma + caspase-8, without TRAIL, NB7 Caspase-8, without TRAIL, mean of runs, at 10 µM

Structure (SMILES)	activity [%]
Cc1ccc(C(=O)NCCc2cccs2)cc1	75.8
CCOC(=O)c1c(C)[nH]c(C(=O)OCC(=O)Nc2sccc2C(N)=O)c1C	62.2
CC(C)(C)C(=O)Nc1cc2nn(-c3ccccc3)nc2cc1Cl	97.7
CN1OC[C@@H]2CN[C@H](c3ccc(-c4cc5ccccc5o4)cc3)C[C@@H]21	90.9
Cc1cc(C(=O)COC(=O)c2ccccc2Br)c(C)n1CC1CCCO1 (configuration not stated)	74.3
CCCCCCCCCCCCCCCC(O)C[N+](C)(C)CCO (configuration not stated)	97.1
Cc1cc2sc3ccc(C#CC4(O)CCCCC4)cc3c(=O)c2cc1C	90.1
COCCn1c(C)cc(C(=O)COC(=O)c2ccccc2Br)c1C	76.5
CC1(C)Oc2cc3oc(-c4cc(O)cc(O)c4)cc3cc2CC1O (configuration not stated)	75.9
Nc1nc(CCl)nc(Nc2cccc3ccccc23)n1	98.7
CCCC(=O)N1CCCC(c2cc(C(=O)Nc3ccccc3)no2)C1 (configuration not stated)	37.5
COCCn1c(C)cc(C2=NNC(=NC3CC3)SC2)c1C	90.3
COC(=O)c1c(NC(=O)c2ccc([N+](=O)[O-])o2)sc2c1CCN(C(C)C)C2	88.7
CCn1c(C)cc(C(=O)COC(=O)c2ccccc2[N+](=O)[O-])c1C	93.3
O=C(NC1CCCCC1)C(c1cccnc1)N(C(=O)CCl)c1cccc(Cl)c1 (configuration not stated)	99.5
Cc1ccc2sc(N(CCCN(C)C)C(=O)c3ccc(S(=O)(=O)N4CCc5ccccc5C4)cc3)nc2c1C	87
O=C(CCl)N1N=C(c2ccco2)CC1c1cccs1 (configuration not stated)	97.8
N/C(=N\OC(=O)c1ccccc1)C(C(=O)NOC(=O)c1ccccc1)C1CCCCC1 (configuration not stated)	94.9
O=C(CCl)Nc1cccc(-c2cnc3ccccc3n2)c1	99.2
CCOc1cccc2sc(N(CCCN(C)C)C(=O)c3ccc(S(=O)(=O)N(C)Cc4ccccc4)cc3)nc12	-0.65
COc1ccccc1N(C(=O)CCl)c1cn(C(C)=O)c2ccccc12	98.3
